The text below walks through data of PubChem BioAssay (NCATS).

Where “and” joins values, the source holds several entries; their conditions need not be identical. Equal entries are not always repeated. Results filed as inconclusive are left out. Some structures have more than one record in an assay (separate samples or runs), and their calls can disagree. A number with no mark means an inactive call. Calls of active or inactive are those of the source. Calls come from the whole dose curve; as a rule, active = well fitted inhibition curve with a large enough effect; inconclusive = small, poorly fitted or top-dose-only effect; inactive = flat fitted curve, though single readings scatter.

For one test, the system named is CRL-7250. Description: Cytotoxic Profiling of Annotated Libraries Using Quantitative High-Throughput Screening (AID 1296008). For max response: % is set by controls: 0 for no effect and ±100 for the full control effect. Note: potency is the fitted concentration of half-maximal effect. Conditions: Five cell lines viability, CellTiter-Glo ATP luminescence, 48-72 h; max response: active compounds read low. A digest of the protocol:
(§1)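 Cytotoxicity was measured as CellTiter-Glo ATP luminescence, read after 10 min at room temperature. Compound treatment of the cells lasted 48 or 72 hr at 37 degrees Celsius in a qHTS format.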
On the technique in general: ATP-based viability assays read luminescence as a measure of living cells.

Test [1] concerns HaCat. The test is described as above. Conditions: Five cell lines viability, CellTiter-Glo ATP luminescence, 48-72 h; max response: active compounds read low. In outline: as §1
For the next test, the system named is HEK293. The description is as above. To be noted: Five cell lines viability, CellTiter-Glo ATP luminescence, 48-72 h; max response: active compounds read low. A digest of the protocol:
as §1

In another test the test system is NIH3T3. The test is described as above. To be noted: Five cell lines viability, CellTiter-Glo ATP luminescence, 48-72 h; max response: active compounds read low. A digest of the protocol: as §1
Another test relates to MCC-13. The test can be described thus: qHTS assay to identify novel small-molecules to repurpose for Merkel cell carcinoma treatment (AID 1296009). Note: potency is the fitted concentration of half-maximal effect. Conditions: MCC and control cell lines, CellTiter-Glo viability, 72 h; series mostly up to 46 µM. In outline:
(§2)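 Cell viability, measured as CellTiter-Glo luminescence, was normalized between DMSO and no-cell wells. The cells had been exposed to 8- or 11-point compound dilutions for 72 hr at 37 degree celsius.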
(In general: In qHTS, concentration-response curves come from the screen itself.)

The next test has as its system KB-3-1. The test can be described thus: Cytotoxic Profiling of Annotated Libraries Using Quantitative High-Throughput Screening (AID 1296008). For max response: % is set by controls: 0 for no effect and ±100 for the full control effect. Note: potency is the fitted concentration of half-maximal effect. To be noted: Five cell lines viability, CellTiter-Glo ATP luminescence, 48-72 h; max response: active compounds read low. In outline:
as §1

The test system of the next test is MCC-26. The test can be described thus: qHTS assay to identify novel small-molecules to repurpose for Merkel cell carcinoma treatment (AID 1296009). Note: potency is the fitted concentration of half-maximal effect. Conditions: MCC and control cell lines, CellTiter-Glo viability, 72 h; series mostly up to 46 µM. A digest of the protocol:
as §2

The subject of test [2] is HACAT. The test is described as above. Conditions: MCC and control cell lines, CellTiter-Glo viability, 72 h; at 44.8 µM (top of the series) unless noted. A digest of the protocol: as §2
For the next test, the system named is P94_40. Description: qHTS profiling for inhibitors of Plasmodium falciparum proliferation (AID 504749).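 Note: 0% = DMSO vehicle and full inhibition = artemisinin control.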 To be noted: P. falciparum in erythrocytes, SYBR Green DNA, 72 h; series mostly up to 28.7 µM. In outline:
(§3)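 SYBR Green fluorescence of parasite DNA, read after lysis and overnight dark incubation, measured growth over 72 h in erythrocyte culture at 0.3% parasitemia and 2.5% hematocrit. Data normalised to DMSO and 0.29 uM artemisinin, with plate-drift correction.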

The test system of a further test is PC15. Described as above. To be noted: P. falciparum in erythrocytes, SYBR Green DNA, 72 h; series mostly up to 28.7 µM. A digest of the protocol: as §3
The next test deals with PC49. The test is described as above. Conditions: P. falciparum in erythrocytes, SYBR Green DNA, 72 h; series mostly up to 28.7 µM. A digest of the protocol: as §3
In the next test the test system is SC27B. Described as above. To be noted: P. falciparum in erythrocytes, SYBR Green DNA, 72 h; series mostly up to 28.7 µM. A digest of the protocol: as §3
In a further test the test system is TAB109. The description is as above. To be noted: P. falciparum in erythrocytes, SYBR Green DNA, 72 h; series mostly up to 28.7 µM. A digest of the protocol: as §3
Another test concerns TAB113. The test is described as above. To be noted: P. falciparum in erythrocytes, SYBR Green DNA, 72 h; series mostly up to 28.7 µM. A digest of the protocol: as §3
Another test deals with TAB165. The test is described as above. To be noted: P. falciparum in erythrocytes, SYBR Green DNA, 72 h; series mostly up to 28.7 µM. In outline: as §3
Note: nearly all actives have a fitted effect of over 60% in size.

Regarding `C=CC(=O)Nc1cccc(Sc2nc(Nc3ccc(N4CCN(C)CC4)cc3)ncc2Cl)c1`, the Potency with CRL-7250 is 33.2 µM (active); with HaCat [1], 5.8 µM (active).

For `CCNC(=O)c1noc(-c2cc(C(C)C)c(O)cc2O)c1-c1ccc(CN2CCOCC2)cc1`, the Potency was 0.0833 µM (active) in the test with CRL-7250; 46.9 nM (active) and 9.2 nM (active) with HEK293; 469 nM (active) and 41.1 nM (active) in the test on HaCat [1]; 264 nM (active) and 51.7 nM (active) in the test with NIH3T3; 209 nM (active) in the test on MCC-13.

`CCCCCCCCCCCCCC(=O)N[C@H](CO)[C@H](O)c1ccc([N+](=O)[O-])cc1`: the Potency was 9.35 µM (active) in the test with CRL-7250 and 5.26 µM (active) with HEK293. In the test on KB-3-1, the max response was 5.57%. Moreover, the Potency result in the test on MCC-13 and in the test with MCC-26 was “inactive” throughout.

Consider `C[C@@H](N)c1ccc(C(=O)Nc2ccnc3[nH]ccc23)cc1`, for which the max response in the test on CRL-7250 is -24.2%. In addition, the Potency in the test on HEK293 is 23.1 µM (active); in the test on HaCat [1], 18.4 µM (active); in the test on NIH3T3 it was 23.5 µM (active) and 16.4 µM (active). Further, the Potency result with MCC-26 was “inactive”.

With `Cc1cccc2c1CC[C@H](CN1CCC(c3c(Cl)cccc3Cl)CC1)C[C@@H]2O`, the max response in the test on CRL-7250 is -6.89% and 0.148%; with HaCat [1], 1.39%; in the test on KB-3-1 it was -8.1%; with NIH3T3, -20.2%. Also, in the test on HEK293, the Potency is 14.6 µM (active). Besides, the Potency result in the test with MCC-26 was “inactive”.

As to `CCNC(=O)Nc1ccc(Oc2ncnc(N)c2C=NOC)cc1Cl`, the outcome in the test with CRL-7250, in the test on HaCat [1] and in the test on HACAT [2] was inactive. For the same compound, the max response was -3.24% in the test with HEK293 and 4.69% in the test on NIH3T3. Besides, the Potency result with MCC-13 and in the test on MCC-26 was “inactive” in each case.

Regarding `O=C(CCCN1CCN(c2ccc(F)cc2)CC1)NC1c2ccccc2CSc2ccccc21` (stereo unspecified), the Potency with CRL-7250 is 8.33 µM (active); with HEK293, 3.72 µM (active). Moreover, the max response with HaCat [1] was -5.32%; with NIH3T3 it was -3.67%. For the same compound, the Potency entry in the test with MCC-26 is “inactive”.

In the case of `O=C1CCCC(=O)C1C(=O)c1ccc(C(F)(F)F)cc1[N+](=O)[O-]`, the max response in the test with CRL-7250 was -12.8%; in the test on HEK293 it was 0.204%; in the test with KB-3-1, 8.25%; in the test on NIH3T3 it was -10%. Besides, the Potency entry in the test with MCC-13 and in the test on MCC-26 was “inactive” throughout.

On to `O=S(=O)(O)c1ccc2cc(N=Nc3cc(S(=O)(=O)O)c4cccnc4c3O)ccc2c1`, for which the max response with CRL-7250 is -1.21%; in the test with HEK293, -8.8% and -0.547%; with HaCat [1] it was -5.73% and 2.13%; in the test on KB-3-1 it was -11.7% and -5.81%; in the test with NIH3T3, -3.13% and 2.59%. In addition, the Potency result in the test on MCC-13 and in the test on MCC-26 was “inactive” in each case.

With `Nc1ncnc2c1c(-c1cccc(OCc3ccccc3)c1)cn2C1CC(CN2CCC2)C1` (stereo unspecified), the compound was called inactive in the test on CRL-7250. Besides, the Potency in the test with HEK293 was 26.4 µM (active) and 8.2 µM (active); in the test on KB-3-1, 23.1 µM (active); in the test on NIH3T3 it was 23.5 µM (active) and 4.61 µM (active). The max response in the test on HaCat [1] is 4.36%. The Potency entry in the test with MCC-13 and in the test with MCC-26 was “inactive” in each case.

As to `CN1CCN2c3ncccc3Cc3ccccc3C2C1` (stereo unspecified), the Potency entry in the test on P94_40, with SC27B, in the test with TAB109, in the test on TAB113, in the test with TAB165 and in the test with MCC-13 was “inactive” throughout. Further, the Potency result with MCC-26 is “inactive”. In addition, the compound was called inactive in the test with PC15, in the test with PC49 and in the test on NIH3T3. In addition, the max response was -0.363% in the test with CRL-7250; -5% with HEK293; -6.78% in the test with HaCat [1]; -7.74% and 1.92% in the test with KB-3-1.

For `Cc1cccc(Nc2nc(N[C@@H]3CCCC[C@H]3N)ncc2C(N)=O)c1`, in the test with CRL-7250, the call was inactive. In addition, the Potency in the test on HEK293 was 14.8 µM (active). Also, the max response with HaCat [1] was -5.8%. In the test on MCC-13, the Potency entry was “inactive”.

As to `Fc1ccc(CNc2ncnc3ccc(F)cc23)cc1`, the Potency was 4.69 µM (active) and 4.61 µM (active) with CRL-7250; 6.51 µM (active) with HEK293. Also, the max response in the test with HaCat [1] is -29%; in the test with NIH3T3 it was -22.4%. For the same compound, the Potency entry in the test on MCC-13 and in the test with MCC-26 was “inactive” in each case.

On to `CCC=CC[C@H]1C(=O)CC[C@@H]1CC(=O)OC`, for which the max response with CRL-7250 is -0.832%; with HEK293, 3.57%. The outcome with HaCat [1], with KB-3-1 and with HACAT [2] was inactive. In addition, the Potency result in the test with MCC-13 and in the test with MCC-26 was “inactive” in each case.

On to `COc1cc2nccc(Oc3ccc(NC(=O)Nc4cc(C)on4)c(Cl)c3)c2cc1OC`, for which the Potency is 14.8 µM (active) with CRL-7250; 13.2 µM (active) with HEK293; 18.7 µM (active) in the test on KB-3-1; 9.35 µM (active) and 3.66 µM (active) in the test with NIH3T3.

Consider `Nc1nc(Cl)nc2c1ncn2[C@@H]1O[C@H](CO)[C@@H](O)[C@H]1F`, for which the Potency in the test on CRL-7250 is 1.66 µM (active); in the test with HEK293 it was 0.469 µM (active); in the test on HaCat [1], 0.0743 µM (active); in the test on NIH3T3, 166 nM (active); in the test with MCC-26, 590 nM (active).

`CC(=O)Nc1cccc(-n2c(=O)n(C3CC3)c(=O)c3c(Nc4ccc(I)cc4F)n(C)c(=O)c(C)c32)c1`: the Potency with CRL-7250 was 0.164 µM (active); with HEK293, 11.8 µM (active); in the test with HaCat [1], 3.32 µM (active) and 5.17 µM (active); with NIH3T3, 418 nM (active) and 259 nM (active). In the test with KB-3-1, the max response is -5.06% and 7.25%. For the same compound, the Potency entry with MCC-26 is “inactive”.

Turning to `CC(O)=C(C#N)C(=O)Nc1ccc(C(F)(F)F)cc1`, the results for the max response with CRL-7250 and in the test on HaCat [1] were -8.07% and -27.6%, respectively. Besides, in the test on HEK293, the Potency is 11.8 µM (active). In addition, the Potency entry in the test with MCC-13 and in the test with MCC-26 was “inactive” each time.

With `Cc1cnc(CNC(=O)c2c(=O)c3ccc(N4CCCN(C)CC4)nc3n3c2sc2ccccc23)cn1`, the max response with CRL-7250 is -36.5% and -21.3%; in the test with HaCat [1], -24.1%. Besides, the Potency in the test with HEK293 is 0.0512 µM (active). For the same compound, the Potency entry in the test with MCC-13 and in the test with MCC-26 was “inactive” each time.

For `Cc1ccc(NC(=O)c2ccc(CN3CCN(C)CC3)cc2)cc1Nc1nc(-c2cccnc2)cs1`, the max response in the test with CRL-7250 is -52.7%; in the test on HaCat [1], -8.86%; in the test with KB-3-1, -13.9%. In addition, the Potency in the test on HEK293 is 8.33 µM (active). Also, the Potency result with MCC-13 and with MCC-26 was “inactive” each time.

For the compound `COc1cc(N2CCN(C)CC2)ccc1Nc1nc(N)c(C(=O)c2c(Cl)cccc2Cl)s1`, the max response was -21% in the test with CRL-7250 and -5.11% in the test on KB-3-1. Further, the Potency in the test with HEK293 is 23.5 µM (active). The result with HaCat [1] and in the test on HACAT [2] was inactive. In addition, the Potency result in the test on MCC-13 and in the test with MCC-26 was “inactive” throughout.

With `CN(C)c1ccc(-c2nc3ncc(Cl)c(N4CCN(CC(=O)Nc5nccs5)CC4)c3[nH]2)cc1`, in the test on CRL-7250, the max response is -24%. The compound was classed as inactive with HaCat [1] and with KB-3-1. Further, the Potency in the test with KB-3-1 was 2 µM (active). Also, the outcome with HACAT [2] is “inactive [at 17.4 µM]”. The Potency result with MCC-13 and in the test on MCC-26 was “inactive” throughout.
